Measurements from the OligoGym collection.

Biological target: RBFOX1
Experiment: pooled miR-30 sensor sort-seq; sequence = guide strand
Conditions: shRNA
Further: reference of the scale not given here.

Sequence | sensor-assay potency score (higher = more potent)
TTCTAGAACTTAACAACTCCAC | -0.286
TTTTATTTGTCATTACACGTGC | 0.123
TTGACCAAACATTTGTCTGAGG | -0.662
TTTAATATCCAACTGATCTTAC | -0.633
TTTTTATTCATTATCTAGCATC | -0.945
TTATTTGTCATTACACGTGCTG | 0.199
TACACATGAGGACTTAACCTAT | -0.971
TTACATAATATAGCACTCTGGA | -0.421

Biological target: RBM12B
Experiment: as above
Conditions: shRNA

Sequence | sensor-assay potency score (higher = more potent)
TAATAGGAGTTACTCTACCTGA | -0.42
TTTTTGTGAAACATGTCCGGGC | 0.0214
ATTTTTGTGAAACATGTCCGGG | -0.845
TATCTCTCTCTAGTGACCCTGA | 0.0397
TATGACATTTAAGACCTCCTGA | 0.971
TAATTGAAGAGCCATATCCAGA | -1.22
TTATACTGTATCGAAACTGAAT | -1.19
TAGATCTTTAATAGCAGCCATA | -1.64
TTAAGTGAACATAAAATCCAAG | -0.9
TAAGTCTTGAAGATTACCGATG | -1.18
TAAGTCTTAATAACACCTCTGT | 0.203
TAGTCTTCTGCATTTCTGCCTT | -0.412

Biological target: RBM15B
Experiment: as above
Conditions: shRNA

Sequence | sensor-assay potency score (higher = more potent)
TTTTTCAACACCAGAAGCCCAT | 0.0926
TCGTGTGACCTCGTCAAGCTTG | -1.02
TGTGACACAAACATGACGCTGG | 0.96
TTTGACGTGATCAATGGTCCGA | 0.695
TAAGAGGACCGCATAGCCGTTG | -0.808
TATAGGCAAAGCTATCTCCTTT | -0.598
TTGACGTGATCAATGGTCCGAA | 0.476
TTTTGTGACACAAACATGACGC | 0.652
TTGTGACACAAACATGACGCTG | -1.03
TTGCTGAGGGAGTTGCTGCTGG | -0.717
TTTAAAATAACTGCTTTTGTGA | -0.54

Biological target: RBM28
Experiment: as above
Conditions: shRNA

Sequence | sensor-assay potency score (higher = more potent)
TTCTTCACCTTCGTCGTCTGAA | -0.116
TCCACTAGTAGCACTCAGCAGC | -1.24
TTTCTTGGCAACAGTCACGTTG | -0.362
TTGCACAGCTTTATCCTCTTGC | 0.184
TTGAAAAAGTGACATAGCCAAA | -1.59
TTTTGTTTGAGACTTGCACAGC | -0.43
TTATATTGTTCGACCAGCTGGT | 0.168
TTGGTCTGGAACCCGGTCCATG | -1.16
TTGTCATCTACAGCCTTTGGGA | -0.978
